Screening results deposited in PubChem by several laboratories.
eLon inh: inhibits E. coli Lon protease; P0A9M0; purified E. coli Lon protease, fluorescence polarization; inhibition, % at 7.94 µM; actives 0.42% (n = 360,000); AID 602123; in the data active = inhibition above about 13%, passing the limit was not always enough;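 note: 0% = enzyme with probe and DMSO and 100% = no enzyme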
Target sequence (P0A9M0 whole entry, looked up): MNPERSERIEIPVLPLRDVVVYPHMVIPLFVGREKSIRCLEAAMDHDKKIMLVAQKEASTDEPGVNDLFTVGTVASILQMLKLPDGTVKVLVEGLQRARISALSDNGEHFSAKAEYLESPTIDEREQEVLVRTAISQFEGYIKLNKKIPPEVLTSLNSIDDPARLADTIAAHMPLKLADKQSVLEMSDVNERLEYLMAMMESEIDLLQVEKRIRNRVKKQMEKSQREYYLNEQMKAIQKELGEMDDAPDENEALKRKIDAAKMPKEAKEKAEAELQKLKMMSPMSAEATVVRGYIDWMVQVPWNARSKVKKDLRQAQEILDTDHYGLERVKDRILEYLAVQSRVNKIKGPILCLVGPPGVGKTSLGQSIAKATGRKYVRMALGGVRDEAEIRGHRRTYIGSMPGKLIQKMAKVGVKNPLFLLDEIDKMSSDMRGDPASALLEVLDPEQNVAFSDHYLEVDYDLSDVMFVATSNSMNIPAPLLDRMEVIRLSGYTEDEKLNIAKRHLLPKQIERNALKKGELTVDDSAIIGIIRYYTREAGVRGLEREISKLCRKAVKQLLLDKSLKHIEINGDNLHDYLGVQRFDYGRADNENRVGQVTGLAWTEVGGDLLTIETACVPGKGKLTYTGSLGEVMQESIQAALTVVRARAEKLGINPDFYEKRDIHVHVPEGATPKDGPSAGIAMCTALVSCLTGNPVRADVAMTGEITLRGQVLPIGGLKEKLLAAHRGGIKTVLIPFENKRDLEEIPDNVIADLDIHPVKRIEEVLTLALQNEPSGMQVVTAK
MCL1-BIM inh: MCL1-BIM-BH3 interaction inhibition (human). GST-MCL1 / FITC-Bim-BH3 fluorescence polarization. Q07820. inhibition, % at 10.9 µM. actives 0.68% (n = 320,000);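 active = inhibition above the mean inhibition of all tested compounds plus 3 SD, set per campaign, cut at about 40% in these data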;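 note: 0% = DMSO wells and 100% = unlabeled Bim-BH3 peptide control; higher means more loss of mP so more displacement of Bim peptide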
GLD-1 RNA inh: GLD-1-TGE RNA interaction inhibition (C. elegans) | purified GLD-1 + fluorescein TGE RNA, fluorescence polarization | inhibition, % at 5.96 µM | actives 0.44% (n = 320,000);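 active = percent inhibition above a per-plate cutoff, the plate mean of test compounds plus 3 SD, cut at about 30% in these data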;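 note: 0% = DMSO wells with GLD-1 and probe and 100% = wells lacking GLD-1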
EBV gp42 block: EBV gp42 inhibition. Fluorescence polarization binding assay, mP read-out. AID 1085. Q1HVG2. actives 0.42% (n = 220,000). inhibition, % (tested at 21.74 µM); in the data active = inhibition above about 50%
MEX-5 binding: C. elegans MEX-5 TCR-2 RNA binding activity | Q9XUB2 | MEX-5/FITC-TCR2 RNA binding, fluorescence polarization; hits give low values | activity score (negative = inhibition of binding), % at 10 µM | actives 0.38% (n = 300,000) | AID 1832;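 active = inhibition past about -25% in most replicates, and total fluorescence under double the plate's negative control median, limit read from the data; inconclusive = replicates evenly split on the limit, or fluorescence at least double controls; inactive = too little inhibition in most replicates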;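 note: 0% = DMSO and -100% = 5 µM competing unlabeled TCR2 RNA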
BCLXL inh: blocks human Bcl-xL binding to Bim BH3 peptide; Q07817; GST-Bcl-xL / FITC-Bim BH3 peptide fluorescence polarization; inhibition, % at 10.9 µM; actives 0.7% (n = 320,000); AID 2129;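 active = inhibition above the mean of all tested compounds plus 3 SD, cutoff set per campaign, cut at about 30% in these data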;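 note: 0% = DMSO wells and 100% = unlabeled Bim-BH3 peptide competitor; inhibitors lower millipolarization by displacing the labeled peptide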
BCLXL inh confirm: Bcl-xL (human) inhibition, MCL1 counter-screen confirmation; inhibition, % at 10.9 µM; actives 54% (n = 1,700); shares compounds with MCL1-BIM inh; GST-Bcl-xL / FITC-Bim BH3 peptide FP binding;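 active = inhibition above a cutoff equal to the mean inhibition of all tested compounds plus 3 SD, cut at about 30% in these data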;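 note: 0% = DMSO wells and 100% = unlabeled Bim BH3 control peptide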
MCL1 inh confirm: confirmation of human MCL1 and BIM-BH3 interaction inhibitors; shares compounds with MCL1-BIM inh; GST-MCL1 / FITC-Bim-BH3 fluorescence polarization; inhibition, % at 10.9 µM; actives 61% (n = 1,700); AID 2168;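 active = inhibition above the average of all tested compounds plus 3 SD, cut at about 40% in these data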;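 note: 0% = DMSO wells and 100% = unlabeled Bim-BH3 control peptide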
* hit, by the source's call; u = inconclusive; x = no result shown; + = active, no number. This is a sample that favours compounds with a hit; in the whole collection about 1.5% have one here.

SMILES | eLon inh | MCL1-BIM inh | GLD-1 RNA inh | EBV gp42 block | MEX-5 binding | BCLXL inh | BCLXL inh confirm | MCL1 inh confirm
CCCCn1nc(C(=O)N(C)Cc2nc3ccccc3c(=O)[nH]2)c2ccccc2c1=O | -2 | x | x | x | x | x | x | x
CCC(CO)Oc1cc(NCc2ccncc2)c2ncn(C(C)C)c2c1 (centres undefined) | -9 | x | -4 | x | x | x | x | x
COc1cccc(Nc2nc3ccccc3nc2NS(=O)(=O)c2cccs2)c1 | 3 | 2 | 1 | 16 | -7 | 6 | x | x
CSCCC1NC(=O)C(C(C)=NNC(N)=O)=C1O (centres undefined) | -6 | x | x | x | x | x | x | x
COc1cccc(NS(=O)(=O)c2ccc3c(c2)C2C=CCC2C(c2ccc(C(=O)O)cc2)N3)c1 (centres undefined) | 5 | 58* | 15 | 16 | -66* | 26 | 29 | 46*
CCOC(=O)C1=C(CSc2nc3c(cc2C#N)CN(C)CC3)OC(N)=C(C#N)C1c1ccccc1 (centres undefined) | 2 | 85* | 27 | 20 | -6 | 68* | 16 | 8
CC(=O)NC(c1ccc(F)c(F)c1)c1nc(-c2cnn(C)c2)cs1 (centres undefined) | 2 | x | x | x | x | x | x | x
Cc1nc(-c2ccccc2)sc1C(=O)NN | 3 | -11 | 3 | -7 | 1 | -1 | x | x
CC(=O)Nc1cccc(OCc2ccc(S(=O)(=O)Cc3ccccc3)cc2)c1 | 7 | 6 | 5 | -12 | 2 | 5 | x | x
CCOC(=O)C1=C(C)OC(N)=C(C#N)C1c1cc(C)sc1C (centres undefined) | 1 | 8 | -3 | -1 | 0 | 8 | x | x
CN(C)c1ncc(C2=C(Cl)C(=O)C(N3CCCC3)=C(Cl)C2=O)s1 | 17 | 91* | 16 | -37 | -17 | 57* | 63* | 85*
Cc1ccc(/C=C2\SC(=S)N(/N=C/c3cc([N+](=O)[O-])ccc3O)C2=O)o1 | -2 | 66* | 4 | -10 | 0 | 27 | 31* | 61*
O=C(c1ccc2c(c1)OCO2)C1CCCN(C2CCN(CCc3ccccc3)CC2)C1 (centres undefined) | 1 | -5 | -11 | -3 | 0 | 3 | x | x
O=C(NCCN1CCCCC1)c1ccc(F)cc1Cl | -9 | 5 | 1 | x | -2 | -2 | x | x
COC(=O)C1=C(C(=O)OC)[C@@H]2N(C)c3ccccc3[C@@]23C[C@@H](CO)N(C(=O)C2CCC2)C3=N1 | -9 | -1 | -8 | x | 3 | -4 | x | x
O=c1cc(-c2ccccc2)nc(/C=C/c2ccccc2)[nH]1 | 1 | 0 | -1 | -8 | 2 | 6 | x | x
COc1ccc(C(CC(=O)N2CCCC2)c2c(OC)cc(OC)c3c(-c4ccccc4)cc(=O)oc23)cc1 (centres undefined) | -3 | 43* | -5 | 82* | 4 | 4 | 8 | 34
C=CCNS(=O)(=O)c1cccc2cc(C(=O)O)c(O)cc12 | 8 | 97* | 9 | -1 | -3 | 14 | 30 | 39
N#Cc1cc2c(=O)n3ccccc3nc2n(Cc2ccco2)c1=NC(=O)c1ccco1 | 5 | 75* | 23 | -19 | -17 | 54* | 15 | 12
Cc1cccc(N2CCN(S(=O)(=O)c3ccc4c(c3)CCCN4C(=O)C3CCC3)CC2)c1C | -5 | 7 | 1 | x | 1 | 3 | x | x
CCNc1c2c3c(cccc3n(C)c1=O)C(=O)c1ccccc1-2 | x | + | 164* | -18 | u | + | + | +
COCCNC(=O)c1cc2c(=O)n3cccc(C)c3nc2n(Cc2ccncc2)c1=N | 7 | -1 | 0 | 2 | 4 | 2 | x | x
O=C(CN1C(=O)c2ccccc2C1=O)Oc1ccc(F)cc1 | x | -1 | 1 | x | 0 | 4 | x | x
Cc1cc2oc3cc(NCCC4CCCN4C)ccc3c(=O)c2cc1C (centres undefined) | -6 | 2 | -6 | x | 8 | 7 | x | x
C=CCOc1ccc(/C=C2\SC(=Nc3cccnc3)NC2=O)cc1 | -59 | 64* | 0 | 2 | -5 | 64* | 65* | 74*
